We go through 15 compounds from PubChem BioAssay (EPA / NIEHS).

Assay [1] can be described thus: CEETOX_H295R_11DCORT: CeeTox H295R High-throughput Steroidogenesis Assay for 11-Deoxycortisol (11DCORT) (AID 2283432).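 On AC50: 11-deoxycortisol secreted into the medium measured by LC-MS/MS.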 The note with it: actives raise or lower the signal. Summed up:
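Steroidogenesis in human H295R cells: 48 h chemical exposure after forskolin priming, 11-deoxycortisol measured by LC-MS/MS.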

Assay [2] can be described thus: CEETOX_H295R_OHPREG: CeeTox H295R High-throughput Steroidogenesis Assay for OH-Pregnenolone (OHPREG) (AID 2283434). The note with it: actives raise or lower the signal. In a few lines: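 H295R cells pre-stimulated 48 h with 10 uM forskolin, then exposed 48 h to chemical in 0.1% DMSO. 17alpha-hydroxypregnenolone in medium quantified by MTBE extraction and HPLC-MS/MS; bidirectional fit versus DMSO, viability checked by MTT.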

Assay [3] is described as follows: CEETOX_H295R_OHPROG: CeeTox H295R High-throughput Steroidogenesis Assay for OH-Progesterone (OHPROG) (AID 2283435).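 On AC50: 17alpha-hydroxyprogesterone secreted into medium measured by HPLC-MS/MS.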 The following applies: actives raise or lower the signal. In a few lines:
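Secreted 17alpha-hydroxyprogesterone is read by tandem MS from media of forskolin-primed H295R cells dosed with chemical for 48 h. Activity is fitted in both directions against DMSO baseline; cytotoxic concentrations are re-tested diluted.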

Assay [4] can be described thus: CEETOX_H295R_CORTIC: CeeTox H295R High-throughput Steroidogenesis Assay for Corticosterone (CORTIC) (AID 2283437).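 Further: corticosterone secreted into medium quantified by mass spectrometry.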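 On AC50: human H295R adrenal cells prestimulated with forskolin before chemical exposure.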 The note with it: actives raise or lower the signal. Summed up:
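H295R adrenal cells prestimulated 48 hours with 10 uM forskolin, then exposed 48 hours to chemical in 0.1% DMSO. Corticosterone in medium measured by HPLC-MS/MS after MTBE extraction; MTT viability in the same wells; bidirectional fit versus DMSO.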

Assay [5] is described as follows: CEETOX_H295R_CORTISOL: CeeTox H295R High-throughput Steroidogenesis Assay for Cortisol (AID 2283438).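 Further: cortisol secreted into medium quantified by LC-MS/MS.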 The following applies: actives raise or lower the signal. Summed up:
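Human adrenocortical H295R cells (passage ≤10) received test chemicals for 48 h after forskolin priming. Secreted cortisol was measured by LC-MS/MS.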

Assay [6] is described as follows: CEETOX_H295R_DOC: CeeTox H295R High-throughput Steroidogenesis Assay for DOC (AID 2283439). The following applies: actives raise or lower the signal. Summed up: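 Secreted DOC was quantified from H295R media by HPLC-MS/MS after 48 h chemical exposure following 48 h forskolin (10 uM) prestimulation. Values were fitted in both directions relative to DMSO, the negative control and baseline.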

The nature of assay [7]: CEETOX_H295R_ESTRADIOL: CeeTox H295R High-throughput Steroidogenesis Assay for Estradiol (AID 2283440).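 Further: estradiol secreted into medium quantified by LC-MS/MS after dansyl derivatisation.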 The following applies: actives raise or lower the signal. In a few lines:
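Estradiol in spent medium measured by LC-MS/MS after dansyl chloride derivatisation. Forskolin-primed (10 uM, 48 h) human adrenal H295R cells received test chemical 48 h at 0.1% DMSO; concentrations lowered until MTT viability >/=70%.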

Assay [8] is described as follows: CEETOX_H295R_ESTRONE: CeeTox H295R High-throughput Steroidogenesis Assay for Estrone (AID 2283441).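 Further: estrone secreted into medium measured by LC-MS/MS after dansyl derivatization.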 The following applies: actives raise or lower the signal. In a few lines:
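H295R cells; 48 h forskolin (10 uM) prestimulation; 48 h compound exposure, 0.1% DMSO final. Medium estrone: MTBE extraction, dansyl derivatization, HPLC-MS/MS. Bidirectional fit vs DMSO.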

Assay [9] has as its target Peroxisome proliferator-activated receptor gamma (Homo sapiens) (UniProt P37231). Briefly: OT_PPARg_PPARgSRC1_1440: Odyssey Thera (OT) 24-hour Protein-Complementation Assay for Peroxisome Proliferator-activated Receptor Gamma/ SRC-1 Co-activator (AID 2283388; active means hit-call score of the fitted dose curve at least 0.9, where 1 is the maximum;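 further: nuclear to cytoplasmic ratio of reconstituted Venus YFP fluorescence in fixed imaged cells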). Summed up:
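Readout is the 488 nm N/C fluorescence ratio from fixed, Draq5-stained HEK293T cells after 24 h compound exposure. Cells carried transiently transfected PPARg and SRC-1 fused to Venus fragments, transfected 48 h before treatment.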

Assay [10] in a line: CEETOX_H295R_ANDR: CeeTox H295R High-throughput Steroidogenesis Assay for Androstenedione (ANDR) (AID 2283436). The following applies: actives raise or lower the signal. Summed up: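 H295R cells, following OECD 456 with minor changes, exposed to chemicals for 48 h. Androstenedione in the medium was quantified by HPLC-MS/MS after MTBE extraction. Fitting was bidirectional versus DMSO; chemicals were diluted until MTT viability was ≥70%.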

Calls of active or inactive are those of the source. How the source made its calls, unless noted: active means hit-call score of the fitted dose curve at least 0.9, where 1 is the maximum; inactive means score below 0.9.

Sequence of Peroxisome proliferator-activated receptor gamma (Homo sapiens) (P37231 whole entry, looked up, the tested form may be a part): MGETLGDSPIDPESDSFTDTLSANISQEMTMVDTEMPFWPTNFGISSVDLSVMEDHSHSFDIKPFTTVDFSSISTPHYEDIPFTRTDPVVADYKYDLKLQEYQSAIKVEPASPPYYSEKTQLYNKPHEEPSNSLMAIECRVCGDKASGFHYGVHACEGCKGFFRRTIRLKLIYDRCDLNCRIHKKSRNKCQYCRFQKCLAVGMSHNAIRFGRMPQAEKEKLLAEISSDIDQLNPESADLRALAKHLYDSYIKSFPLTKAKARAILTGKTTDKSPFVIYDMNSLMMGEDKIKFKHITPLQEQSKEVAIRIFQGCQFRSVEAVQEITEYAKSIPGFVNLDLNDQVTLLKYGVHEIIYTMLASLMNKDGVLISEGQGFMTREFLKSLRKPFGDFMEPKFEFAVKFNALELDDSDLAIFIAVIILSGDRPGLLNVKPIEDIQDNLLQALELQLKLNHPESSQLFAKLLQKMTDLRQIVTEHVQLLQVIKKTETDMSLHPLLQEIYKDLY

As to `c1cc(-c2ccncc2)ccn1`, the outcome in assay [1], in assay [2], in [3], in assay [4], in assay [5] and in [6] was inactive. In addition, the compound was classed as inactive in assay [7] and in [8].
On to `Cc1ccc(C)c(O)c1C`, for which the outcome in assay [9] was inactive.
On the same count and under the same terms, then `CC(C)(C)c1cc(O)c(C(C)(C)C)cc1O`, with “inactive”.
On to `NC(=O)Cn1c(=O)cc(CCN2CCN(c3nccc4sccc34)CC2)c2ccc(F)cc21`, for which the AC50 in assay [1] is 27.6 µM (active); in [2], 25 µM (active); in assay [3], 7.83 µM (active); in [4], 4.46 µM (active); in assay [5], 25 µM (active); in assay [6], 16.9 µM (active).
As to `Cc1cc(NC(=O)C(=O)O)cc(C)c1Oc1ccc(O)c2c1CCC2`, the call in assay [1], in assay [2] and in assay [5] was inactive. Moreover, the concentration at half-maximal activity (AC50) in [3] is 35 µM (active); in [4], 34.1 µM (active); in [6], 37.6 µM (active).
`COc1ccc(C)cc1N`: the compound was classed as inactive in [9], in [1], in assay [2], in [10] and in assay [6]. Besides, the AC50 in [3] was 19.3 µM (active); in assay [4] it was 74.3 µM (active); in [5], 36.7 µM (active).
`Cc1nc(-c2ccc3c(c2)CCN(CCC2CCC(NC(=O)/C=C/c4ccc(F)cc4)CC2)CC3)no1` (stereo not drawn): the outcome in assay [9], in assay [4], in [5], in assay [7] and in assay [8] was inactive. Besides, the AC50 in assay [1] was 0.199 µM (active); in [2], 0.0518 µM (active); in assay [3] it was 0.224 µM (active); in assay [10] it was 0.365 µM (active); in [6] it was 0.0532 µM (active).
Consider `COc1ccc2c(c1)c(CC(=O)O)c(C)n2C(=O)c1ccc(Cl)cc1`, for which the outcome in [9], in assay [1], in [2], in [3], in [10] and in [4] was inactive. The result in assay [5] and in assay [6] was inactive.
With `C[C@]12C=CC(=O)C=C1CC[C@@H]1[C@@H]2C(=O)C[C@@]2(C)[C@H]1CC[C@]2(O)C(=O)CO`, the compound was called inactive in assay [9], in [3], in [7] and in assay [8].
In the case of `Oc1ccc2c(c1)OC[C@@H](N1CCC(O)(c3ccc(F)cc3)CC1)[C@H]2O`, the call in assay [9], in assay [1], in [2], in [3], in assay [4] and in [5] was inactive. The call in assay [6], in assay [7] and in assay [8] was inactive.
For the compound `C=CCc1ccc(O)c(OC)c1`, the compound was classed as inactive in [2] and in assay [3].
On to `CCOc1ccc2c(c1)C(C)=CC(C)(C)N2`, for which the outcome in assay [9] and in assay [2] was inactive. The AC50 is 2.44 µM (active) in [3] and 36.4 µM (active) in assay [10].
As for `COc1ccc(S(=O)(=O)N2C(=O)[C@@](c3ccccc3OC)(N3C[C@H](O)C[C@H]3C(=O)N(C)C)c3cc(Cl)ccc32)c(OC)c1`, the call in assay [1], in assay [2], in [10], in assay [4], in assay [5] and in assay [6] was inactive. In addition, the AC50 in [3] was 5.43 µM (active).
Take `CN[C@H]1CC[C@@H](c2ccc(Cl)c(Cl)c2)c2ccc(S(N)(=O)=O)cc21`: the compound was classed as inactive in assay [9].
With `CN1CCN(Cc2cc(-c3ccc4[nH]c(=O)oc4c3)co2)[C@@H](c2ccc(F)cc2)C1`, the result in assay [1], in [2], in assay [4], in assay [5], in assay [6] and in assay [7] was inactive. Moreover, the call in assay [8] was inactive. Besides, the AC50 in assay [3] is 4.56 µM (active).
